Screening results (PubChem)
TbPYK inhibitor: qHTS of Trypanosoma Brucei Inhibitors; pyruvate kinase (Trypanosoma brucei), Q57TT1; AID 624173, 2012; TbPYK enzyme, Kinase-Glo Plus ATP luminescence, 45 min; 410,000 compounds, 0.12% hits; Potency, µM (doses to about 76.8 µM), inactives show at the top dose activity, negative = inhibition, most hits filed as inhibitors; note: % is set by controls: 0 for no effect and ±100 for the full control effect; nearly all actives have a fitted effect of over 50% in size
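In this concentration-response screen, enzyme-free wells defined baseline while DMSO plates tracked drift. Each reaction combined TbPYK, substrate, compound and 130 uM ADP for 45 min at room temperature. Kinase-Glo Plus luminescence gave the signal.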
RE007 growth inh: qHTS Assay for Inhibitors of the HIV-1 protein Vpr; S. pombe RE007 Vpr strain, BacTiter-Glo ATP luminescence, 24 h; Potency, µM (series often up to 92.2 µM), for inactives: top-dose activity change, negative = less growth, usual class: inhibitors; 360,000 compounds, 0.21% hits; active = well fitted falling curve with a large enough effect; inconclusive = small, poorly fitted or top-dose-only effect; inactive = no such curve, though single readings can be large or run the other way; note: % is set by controls: 0 for no effect and ±100 for the full control effect; nearly all actives have a fitted effect of over 50% in size
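Fission yeast RE007 carrying one integrated HIV-1 vpr copy, seeded at OD 0.01 in PMG+AL medium with 23 nL pinned compound. Grown 24 h at 30 degrees; viability read by BacTiter-Glo luminescence after 5 min.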
AmpC inh detg: qHTS Inhibitors of AmpC Beta-Lactamase (assay with detergent); AmpC hydrolysis of nitrocefin, absorbance 480 nm, 0.01% Triton; Potency, µM (titrated, usually from 114 µM), for the others: top-dose activity change, negative = inhibition, hits mostly inhibitors; 370,000 compounds, 0.041% hits; AID 485294, 2010;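 note: 0% = no-compound wells and -100% = no-enzyme wells; nearly all actives have a fitted effect of over 25% in size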
Target sequence (P00811 whole entry, looked up): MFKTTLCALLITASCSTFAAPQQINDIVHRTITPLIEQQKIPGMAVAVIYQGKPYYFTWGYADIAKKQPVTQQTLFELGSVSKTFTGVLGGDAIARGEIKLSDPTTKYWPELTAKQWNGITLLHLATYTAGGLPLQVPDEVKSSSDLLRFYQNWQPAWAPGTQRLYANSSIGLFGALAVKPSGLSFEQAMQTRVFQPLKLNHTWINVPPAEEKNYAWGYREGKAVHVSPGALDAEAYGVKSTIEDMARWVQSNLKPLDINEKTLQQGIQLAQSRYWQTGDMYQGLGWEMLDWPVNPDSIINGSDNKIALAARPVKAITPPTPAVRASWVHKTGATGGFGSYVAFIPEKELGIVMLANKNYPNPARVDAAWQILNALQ
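AmpC (5.3 nM in the dispensed reagent) in 20 mM phosphate pH 7.0 with 0.01% (detergent screen) or 0.0001% Triton X-100 was preincubated with compounds for 15 min at room temperature. Nitrocefin was then added from an 800 uM solution, and hydrolysis was followed at 480 nm.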
AmpC no deterg: qHTS Inhibitors of AmpC Beta-Lactamase (assay without detergent) | AID 485341, 2010 | P00811 | 330,000 compounds, 0.52% hits | AmpC nitrocefin hydrolysis, absorbance 480 nm, 0.0001% Triton | Potency, µM (doses to about 57.1 µM), inactives show top-dose activity change, negative = inhibition, most hits filed as inhibitors;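 note: plate controls were no compound for no effect and no enzyme for full effect; nearly all actives have a fitted effect of over 20% in size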
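AmpC (5.3 nM in the dispensed reagent) in 20 mM phosphate pH 7.0 with 0.01% (detergent screen) or 0.0001% Triton X-100 was preincubated with compounds for 15 min at room temperature. Nitrocefin was then added from an 800 uM solution, and hydrolysis was followed at 480 nm.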
Sm TGR block: qHTS Assay for the Inhibitors of Schistosoma Mansoni Peroxiredoxins. purified TGR, DTNB reduction, TNB absorbance 405 nm. Potency, µM (series often up to 114 µM), inactives show at the highest dose activity change, negative = inhibition, actives largely listed as inhibitors. 360,000 compounds, 3% hits; note: % is set by controls: 0 for no effect and ±100 for the full control effect; nearly all actives have a fitted effect of over 60% in size
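First, TGR (20 nM dispensed) and NADPH were mixed with compound. Second, a 15 min room-temperature incubation followed. Third, further NADPH and then DTNB were added to start the reaction. Finally, TNB absorbance was monitored kinetically.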
SARS PLpro yeast: qHTS of Yeast-based Assay for SARS-CoV PLP; AID 485353, 2010; Potency, µM (titrated, usually from 32.9 µM), without a hit: top-dose activity, positive = growth rescue, most hits filed as activators; S. cerevisiae expressing SARS-CoV PLpro, growth rescue; 330,000 compounds, 0.19% hits; calls by dose curve; note: 0% is about no effect; nearly all actives have a fitted effect of over 55% in size
An asterisk follows results filed as active; ? = inconclusive; . = no result shown; [ ] = remark or other dose. Shown are actives, neighbours in structure and some others; about 3.3% of the full set was active somewhere. Unless noted, calls come from the whole dose curve; as a rule, active = well fitted curve in the direction sought with a large enough effect; inconclusive = small, poorly fitted or top-dose-only effect, or another doubt; inactive = no such curve, though single readings can be large; an effect the other way counts as inactive or inconclusive. Potency is the fitted concentration of half-maximal effect.

SMILES	TbPYK inhibitor	RE007 growth inh	AmpC inh detg	AmpC no deterg	Sm TGR block	SARS PLpro yeast
CCOc1ccc(S(=O)(=O)Nc2ccc(OC)c(Cl)c2)c2cccnc12	3%	.	-2%	.	-10%	.
CCN(CC)c1ccc(/C=C(/C#N)C(=O)NCc2ccccc2)o1	1%	-1%	4%	-45%	35µM*	14%
CC(C)(C)OC(=O)N[C@@H](Cc1ccccc1)c1nnc(S(=O)(=O)Cc2cccc(F)c2)o1	-22%	?	25µM*	-56%	0.4µM*	-44%
CC(C)(C)c1cc(C(c2cccnc2)N2CCN(CCO)CC2)cc(C(C)(C)C)c1O (stereo not given)	?	?	?	106%	0.45µM*	-33%
O=C(CCl)Nc1cc(S(=O)(=O)N2CCCCCC2)ccc1Cl	-1%	-6%	-4%	-5%	16µM*	8%
O=C(/C=C/C=C/c1ccccc1)c1ccco1	-2%	.	-9%	-29%	10µM*	-2%
COc1cc(C(CC(=O)Nc2ccc(F)cc2F)N2Cc3ccccc3C2=O)cc(OC)c1OC (stereo not given)	-1%	.	0%	.	-2%	.
O=C(C[n+]1cc(Br)cc(Br)c1)c1cccc([N+](=O)[O-])c1	7%	-11%	4%	12%	10µM*	0%
Cc1ccc(C(C)(O)CS(=O)(=O)Cc2ccccc2Cl)cc1 (stereo not given)	-8%	-9%	-6%	-3%	50µM*	-3%
Cc1ccc(OCCn2c(-c3ccc(Br)cc3)nc3ccccc3c2=O)cc1C	4%	.	7%	.	-4%	.
COC(=O)CSc1[nH]c2ccccc2c1[N+](=O)[O-]	-2%	-4%	-1%	-3%	50µM*	-3%
Cc1ccc(-n2nc(C(=O)Nc3ccc(F)cc3Cl)c(=O)n(C)c2=O)cc1	14%	.	22%	.	3%	.
Cc1cc(C(=O)C(=O)Nc2nnc(C(C)C)s2)c(C)n1-c1ccccc1	-4%	.	-2%	.	2%	.
O=C(NCC1CCCO1)c1cc(-c2ccco2)nc2ccccc12 (stereo not given)	-7%	-13%	-15%	-19%	35µM*	6%
Cc1cc(C)c(S(=O)(=O)NCC23C=CC(O2)C2C(=O)N(c4ccccc4)C(=O)C23)c(C)c1 (stereo not given)	-20%	22µM*	-15%	40%	4.5µM*	-30%
Cc1ccc(CNS(=O)(=O)c2cnc(N)nc2)cc1	-13%	.	3%	.	0%	.
CC(=O)c1ccc(OCC(=O)OCc2cc(-c3ccco3)on2)cc1	-4%	-28%	-2%	-31%	50µM*	2%
Cc1cccc(NC(=O)c2ccc3c(Cl)c4c(nc3c2)CCCC4)n1	-2%	13%	?	-9%	-23%	-1%
O=C(c1ccccc1)c1ccc(N2CCN(C(=O)c3cccc(F)c3F)CC2)c(F)c1	4%	-15%	0%	42%	0%	6.3µM*
CN1CCN(Cc2c(O)ccc3cc(Br)ccc23)CC1	-6%	?	-12%	-13%	3.5µM*	-5%
CCc1nnc(SCC(=O)Nc2ccc(F)cc2F)c2cc3sc(C)cc3n12	-12%	.	-9%	.	-8%	.
CCOc1ccc(/C(O)=C2/C(=O)C(=O)N(CCN(CC)CC)C2c2cccs2)cc1 (stereo not given)	-6%	-13%	?	18%	22µM*	-2%
O=C(NC(N1CCCC1)C(Cl)(Cl)Cl)c1ccccc1 (stereo not given)	2%	-4%	-7%	-20%	3.5µM*	-2%
COC(=O)c1ccc([C@@H]2Nc3c(cccc3C(F)(F)F)[C@@H]3C=CC[C@@H]32)cc1	-3%	.	9%	.	2%	.
CCC1CN(C(=O)Nc2cccc3c2CCCC3)c2cc(Cl)ccc2O1 (stereo not given)	-1%	.	-8%	.	-5%	.
SMILES	TbPYK inhibitor	RE007 growth inh	AmpC inh detg	AmpC no deterg	Sm TGR block	SARS PLpro yeast
O=Cc1sc(=O)n(Cc2cccc(C(=O)O)c2)c1Cl	-14%	-2%	-2%	-30%	3%	2%
Cc1cc(C)cc(C(=O)NCCc2sc(-c3ccc(F)cc3)nc2C)c1	5%	.	20%	.	4%	.
COc1ccc(C2CC(=O)c3cnc(NC(=O)c4ccco4)nc3C2)cc1 (stereo not given)	0%	-2%	1%	28%	-15%	0%
COC(=O)CN1C(=O)[C@H]2[C@@H](c3ccc(C)o3)N3C(=O)CN(Cc4ccccc4)C(=O)[C@@]3(C)[C@H]2C1=O	-28%	3%	3%	48%	22µM*	-1%
COc1ccc(NC(=O)c2cc(-c3ccco3)nc3ccccc23)cc1S(=O)(=O)N1CCOCC1	-19%	-13%	0%	57%	7.9µM*	-1%
CCOc1ccccc1C(=O)Nc1ccc2nc3c(c(Nc4ccc(OC)c(OC)c4)c2c1)CCCC3	2%	.	2%	.	-6%	.
COc1cccc(OC)c1OC(=O)/C=C/c1ccc(C)o1	0%	-9%	-7%	-17%	35µM*	3%
CC(=O)c1ccc(-c2ccc(C(=O)NCC3CCCO3)o2)cc1 (stereo not given)	-4%	1%	?	-18%	35µM*	-3%
CN(CC(=O)Nc1cccc(F)c1)C(=O)c1cc(-c2ccco2)nc2ccccc12	-11%	0%	-10%	18µM*	7.9µM*	1%
COc1ccccc1NC(=O)CSc1nnc2c3ccccc3n(C(C)C)c2n1	0%	.	-11%	.	10%	.
CCCOc1ccc(CCc2n[nH]c(=S)n2-c2ccccc2)cc1	?	-2%	1%	-29%	.	5%
CCOC(=O)c1c(N)sc(=S)c2c1CCC2	-16%	-5%	-5%	-36%	16µM*	1%
COC(=O)c1ccc2nc(-c3ccco3)c(Cc3ccc(C)cc3)n2c1	?	-16%	.	.	.	.
CCCCC1=CC2=CC(=O)C(C)(OC(=O)C3CCCC3)C(=O)C2=CO1 (stereo not given)	-16%	9%	0%	-59%	40µM*	6%
Cc1ccc(CNS(=O)(=O)c2cc(F)ccc2CN2C(=O)c3cccnc3C2=O)o1	-11%	-14%	0%	-3%	25µM*	-1%
CC1CCCCC12NC(=O)N(CC(=O)NC(=O)Nc1ccc3c(c1)OCCO3)C2=O (stereo not given)	0%	4%	-10%	-2%	71µM*	0%
CCOC(=O)C1=C(C)OC(N)=C(C#N)C1c1cc(SCC)oc1C (stereo not given)	-4%	?	3%	-14%	45µM*	1%
Cc1nc(C)c(-c2csc(Nc3cccc(O)c3)n2)s1	-1%	22%	3%	-32%	-7%	0%
CCOC(=O)c1c(NS(=O)(=O)c2ccc(Br)cc2)sc2c1CCC2	28µM*	9%	.	.	.	.
